# ChEMBL document CHEMBL4513216, “Probing the Open Global Health Chemical Diversity Library for Multistage-Active Starting Points for Next-Generation Antimalarials” (ACS Infect Dis, 2020)
# Screen size: about 69,000 compounds; about 8,600 (12%) showed an effect of 50% or more. Many of the other results were omitted from the sample, so strong results are more common in it than they were.
# Tested on: Plasmodium berghei
# Experiment: Screen against P. berghei liver stage (PbLuc), transformed with Luciferase, at 10uM
# Format: functional, HepG2
# Conditions: tested at 10 uM
row,SMILES,INHIBITION [%]
1,Cc1cc(-c2nn(C)c(Cl)c2CN2CCOCC(O)C2)no1 (centres undefined),41.8
2,COC[C@@]12CC[C@@H](N3CCOCC3)C[C@H]1CCN(c1ncccc1Cl)C2,13.5
3,CN(C)Cc1csc(-c2nccn2Cc2ccc(C(=O)O)cc2)c1,37.4
4,CCN1CC2(CCN(C(=O)c3nc4cc(C)ccn4c3F)CC2)CC1=O,7.65
5,Cc1nc(-c2ccco2)ccc1C(=O)NCC(=O)N1CCCCC1,-5.65
6,CCOCC1CN(C(=O)COc2ccccc2)Cc2cn(C)nc21 (centres undefined),5.96
7,Cc1nccn1[C@@H]1CC[C@@H](NC(=O)CCCn2cncn2)[C@H]1O,25.071
8,Cc1nccn1CCC1CCN(c2ncccn2)CC1,48.5
9,Cc1ccc2c(C(=O)N(C)C)cc(-c3cnn(CCO)c3)nc2c1C,31.15
10,COc1cccc(S(=O)(=O)CCN2CCCN(C(C)=O)CC2)c1,45.8
11,Cn1cc(CN(CC2(O)CNCCOC2)C2CCCCC2)cn1 (centres undefined),38.5
12,CC(C)N1CCCC(C(=O)N(C)CCCc2cnn(C)c2)C1 (centres undefined),51
13,O=C1COC2(CCN(Cc3ccc(F)cc3)CC2)CN1,-7.35
14,CCOCCNC(=O)C(CCSC)NC(=O)c1ccc2ccccc2n1 (centres undefined),60.8
15,Cc1cc2c(cc1NC(N)=O)OCO2,43.2
16,COc1ccnc(CN2CCCC(CCc3ccc(F)cc3)C2)c1OC (centres undefined),94.8
17,Cn1cc(N2C(=O)CC[C@@H]3[C@H]2CCN3CCc2ccccc2)cn1,17.4
18,CN(C)c1ccc(C(=O)N2CCCC2c2cnn(C)c2)cn1 (centres undefined),-13.3
19,Cc1ncccc1CNCC1CCN(CCO)CC1,-64.9
20,CCCc1nc(CN(CC)C(=O)c2ccc(S(C)(=O)=O)cc2)no1,19.8
21,Cc1cccc(N2CCN(C(=O)c3c(C)nn(C)c3C)CC2)c1C,54.8
22,COc1cccc2c1ccn2CC(=O)N1CCCC(C(=O)O)C1 (centres undefined),31.7
23,O=C(CCc1nnc(-c2ccccc2)o1)N1CCCC1c1ccc[nH]1 (centres undefined),-14.9

row,SMILES,INHIBITION [%]
1,COCC(=O)N1CCC(c2cc(-c3ccc(C)cc3)n[nH]2)C1 (centres undefined),-16.9
2,CC(c1nc(C2CC2)no1)N1CCN(Cc2ccc(C#N)cc2)CC1 (centres undefined),57
3,COc1cc(N2C[C@H](C(=O)NCC3CC3)[C@@H]3CCO[C@@H]3C2)ncn1,-29.3
4,COCCNC(=O)c1ccc2ccc(N(C)CC3CC3)n2c1,26
5,O=C(CCNC(=O)c1cnccn1)Nc1ncc[nH]1,59.1
6,CN(CC(=O)N(C)C1CCCCC1)Cc1nc2ccccc2c(=O)[nH]1,44.7
7,CNc1cc(C2CCCN(Cc3ccccc3OCC(=O)O)C2)ccn1 (centres undefined),18.3
8,N#Cc1ccccc1CN1C[C@H]2CC[C@@H](C1)N(CC1CCC1)C2=O,42.6
9,c1ccc(NCc2cnc3n2CCN(C2CCOC2)CC3)nc1 (centres undefined),81.2
10,COc1cccc(N2CCN(C(C(=O)O)c3ccc(OC)nc3)CC2)c1 (centres undefined),65.7
11,CCN(Cc1noc(C)n1)C(=O)CCn1c(C)cc2ccccc21,58.5
12,N#Cc1ccc(F)c(CN2CCCCC2Cn2cccn2)c1 (centres undefined),-36.1
13,O=C(NCCc1nnc2n1CCC2)NCC1(c2cccc(F)c2)CC1,-36.3
14,Cn1cnc2ccc(NC(=O)CC3CCN(C4CCCCC4)CC3)cc21,12.17
15,CN1CCN(c2ncnc3c2CCN(c2ncc(F)cn2)CC3)CC1,24.9
16,COc1cccnc1NC(=O)COc1ccc(F)cc1F,33.5
17,O=C(CN1CCCC1Cn1cncn1)NCCc1c(F)cccc1F (centres undefined),57.2
18,CN(C)C(=O)c1noc2c1CN(C(=O)CCCN1CCCCC1)CC2,41.5
19,CCc1nc(C2CCCN2C(=O)c2cc(C3CC3)[nH]n2)no1 (centres undefined),9.32
20,CNC(=O)CCc1cc(C)nc(C2CCN(CC(=O)N(C)C)CC2)c1,23.3
21,Cc1csc2c(N3CCC(NCCCc4cnn(C)c4)CC3)ncnc12,31.6
22,COCCOc1ccnc(-c2noc([C@@H]3CCCN3CC(C)C)n2)c1,-15.6
23,CC(Cn1cccn1)NCCCc1nc(-c2cccs2)no1 (centres undefined),10

row,SMILES,INHIBITION [%]
1,CCOc1ccc(Cl)c(C(=O)N2CCCN(CC(N)=O)CC2)n1,47
2,CN(Cc1ccc(CCC(C)(C)O)cc1)Cc1cccnc1,57.1
3,Cn1cc(NC(=O)Nc2ccc3c(c2)OCO3)cn1,24
4,Cc1cn(CC(=O)NC2CCC(C(=O)O)CC2)c2ccccc12 (centres undefined),26.4
5,CC(Cn1ccnc1)NC(=O)NCCc1ccc(Cl)s1 (centres undefined),-5.25
6,CN(Cc1cc(Br)cn1C)C(=O)c1ccsc1,-82.2
7,COCCNC(=O)C1CN(Cc2nccs2)Cc2ccnn2C1 (centres undefined),29.9
8,CCc1ccc(C2CCCCCN2C(=O)CNC(=O)C2CC2)o1 (centres undefined),63.7
9,Cc1cccc(NC(=O)c2csc(NCC(C)C)n2)n1,-27.5
10,CCS(=O)(=O)N1Cc2nnn(C)c2C(COCCN(C)C)C1 (centres undefined),48.2
11,CC(C)c1nc(-c2ccnc(N3CCNCC3)n2)no1,18.2
12,O=C(NC[C@H]1OC[C@@H](NCc2ccccc2F)[C@@H]1O)Nc1ccccc1,-13.4
13,CNC(=O)c1cc2c(nc1NCC(C)C)CCN(S(=O)(=O)C1CC1)CC2,-6.75
14,Cc1nc(C2CCCN(C(=O)CO)C2)cc(N2CCOCC2)n1 (centres undefined),-1.53
15,CCN(CC)C(CNS(=O)(=O)c1ccc(C(N)=O)cc1)c1ccco1 (centres undefined),54.3
16,CN(CCc1ccccn1)CCc1nccs1,40.9
17,COCCc1noc(CN2CCCC(Cn3cncn3)C2)n1 (centres undefined),-0.96
18,Cc1ccc(CN2CCc3c(nc4cc(C5CC5)nn4c3O)C2)s1,44.3
19,COCCN1C(=O)CO[C@H]2CN(Cc3ccccc3Cl)C[C@@H]21,63.4
20,N#Cc1nccnc1N1CCC(COCc2ccccc2)C1 (centres undefined),20.8
21,CCS(=O)(=O)N1CCc2ccc(NC(=O)Nc3ccccc3)cc21,88.5
22,O=C(N[C@@H]1CCN(Cc2ccc(F)cc2F)C[C@H]1O)c1cccnc1,-26.8
23,CN(Cc1ccccn1)C1CC2(CCN(Cc3cccnc3)CC2)C1,33
